Bioassay records (PubChem)
In the library only some 2.8% were active in any assay of this set; here they are far more common.
WRN inhibitor – qHTS for Inhibitors of WRN Helicase. 360,000 compounds, 0.46% hits. Potency, µM (doses to about 114 µM), usual class: inhibitors. WRN helicase unwinding, fluorescent forked duplex, kinetic; note: nearly all actives have a fitted effect of over 55% in size
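Primary qHTS, 1536-well format. 20 nM WRN + compound, 15 min RT; start with 100 nM forked fluorophore/quencher duplex, 2 mM ATP (final); kinetic read ex 525/em 598 nm.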
PI5P4Ka inh – qHTS for Inhibitors of phosphatidylinositol 5-phosphate 4-kinase (PI5P4K). PI5P4Kalpha enzyme, ADP-Glo luminescence, 60 min; hits give low values. 330,000 compounds, 1.2% hits. max response, %. Phosphatidylinositol 5-phosphate 4-kinase type-2 alpha (Homo sapiens), P48426; active = max response of -50% or lower; inconclusive = between -30% and -50%; inactive = -30% or higher; note: value at the top dose of about 77 µM
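Single end-point luminescence (ADP-Glo) quantified ADP from PI5P4Kalpha turnover; ATP 5 microM final, 1 h at RT, 0.1% CHAPS and 0.28 mM EGTA in HEPES pH 7.4.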
Pol kappa inh-1 – qHTS for Inhibitors of Polymerase Kappa; purified Pol kappa, fluorescent DNA synthesis assay, 10 min; Potency, µM (series often up to 107 µM), hits mostly inhibitors; 400,000 compounds, 0.53% hits
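Enzyme at 10 nM met test compounds for 15 min at room temperature. Substrate addition (50 nM final) began the reaction, which was monitored by fluorescence at 0 and 10 min.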
POLI inh – qHTS for Inhibitors of Polymerase Iota; DNA polymerase iota (Homo sapiens), Q9UNA4; Pol iota fluorescent replication assay, 10 min; Potency, µM (series often up to 115 µM), actives largely listed as inhibitors; 390,000 compounds, 1% hits; AID 588590, 2011
Target sequence (Q9UNA4 whole entry, looked up): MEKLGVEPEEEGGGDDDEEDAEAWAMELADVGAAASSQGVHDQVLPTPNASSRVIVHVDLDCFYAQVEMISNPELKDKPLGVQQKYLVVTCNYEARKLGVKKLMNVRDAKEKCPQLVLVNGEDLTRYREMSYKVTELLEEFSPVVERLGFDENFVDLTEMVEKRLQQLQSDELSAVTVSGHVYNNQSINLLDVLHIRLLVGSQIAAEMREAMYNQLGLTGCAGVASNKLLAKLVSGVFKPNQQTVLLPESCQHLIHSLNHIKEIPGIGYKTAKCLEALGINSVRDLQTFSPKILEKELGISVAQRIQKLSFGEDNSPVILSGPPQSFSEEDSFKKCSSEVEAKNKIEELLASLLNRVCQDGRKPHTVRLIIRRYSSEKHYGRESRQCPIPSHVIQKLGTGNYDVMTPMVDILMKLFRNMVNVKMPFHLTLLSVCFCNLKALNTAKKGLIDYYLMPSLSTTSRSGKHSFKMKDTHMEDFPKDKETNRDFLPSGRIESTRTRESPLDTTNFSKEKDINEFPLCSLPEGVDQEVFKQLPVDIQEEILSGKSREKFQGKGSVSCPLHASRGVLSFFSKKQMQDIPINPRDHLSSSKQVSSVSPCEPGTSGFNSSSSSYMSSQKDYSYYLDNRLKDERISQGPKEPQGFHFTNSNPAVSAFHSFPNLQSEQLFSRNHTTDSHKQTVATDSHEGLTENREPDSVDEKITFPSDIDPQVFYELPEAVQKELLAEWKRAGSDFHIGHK
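Fluorescent replication assay read twice, at 0 min and 10 min after adding 50 nM (final) substrate. Enzyme (10 nM) and compounds were first incubated 15 min at room temperature; enzyme-free buffer wells were negative controls.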
Pol eta inh-1 – qHTS for Inhibitors of Polymerase Eta. Potency, µM (top dose mostly 114 µM), actives largely listed as inhibitors. DNA polymerase eta (Homo sapiens), Q9Y253. recombinant Pol eta, fluorescent DNA replication assay. 390,000 compounds, 1.2% hits
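Fluorescent replication assay: 50 nM final substrate added after a 15 min room-temperature compound preincubation with 10 nM enzyme. Signal taken at 0 min and again at 10 min.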
POLB inh – qHTS Assay for Inhibitors of DNA Polymerase Beta | Potency, µM (highest dose often 114 µM), usual class: inhibitors | 340,000 compounds, 1.3% hits | Pol beta primer extension/strand displacement, fluorescence kinetic
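Reaction started by 50 nM substrate onto compound-treated Pol beta (10 nM, 15 min preincubation, room temperature); plates read at 0 min and 10 min. Normalized concentration-effect data fitted by four-parameter Hill equation.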
BAZ2B confirm – qHTS Assay for Inhibitors of BAZ2B: Hit Validation; AlphaScreen BAZ2B / biotin-H3K14Ac peptide displacement; shares compounds with Pol kappa inh-1; Potency, µM, hits mostly inhibitors; 25 compounds, 100% hits; calls by dose curve
BAZ2B bead ctr – qHTS Assay for Inhibitors of BAZ2B: Hit Validation in AlphaScreen Counterscreen. AID 588859, 2011. shares compounds with Pol kappa inh-1. 25 tested, under 10 active. AlphaScreen biotin-His6 peptide bead counterscreen, signal decrease. Potency, µM (series often up to 57.1 µM), usual class: inhibitors;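 active = clear concentration-dependent signal drop in the bead assay lacking the target, so a primary-screen artifact; inconclusive = weak, partial or single-dose response; inactive = no response, so a real primary hit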
PGK validate – qHTS for inhibitors of Phosphogylcerate Kinase: Hit Validation Screen; 500 compounds, 79% hits; AID 686980, 2013; Potency, µM (titrated, usually from 57.5 µM), usual class: inhibitors; TbPGK coupled GAPDH assay, Kinase-Glo luminescence; shares compounds with Pol kappa inh-1; note: nearly all actives have a fitted effect of over 65% in size
POLI cherry-pick – qHTS for Inhibitors of Polymerase Iota: Confirmatory Assay for Cherry-picked Compounds; Potency, µM, actives largely listed as inhibitors; shares compounds with Pol kappa inh-1; Pol iota primer extension, TAMRA/BHQ fluorescence; 1,500 compounds, 77% hits; AID 720496, 2013
Pol kappa inh-2 – qHTS for Inhibitors of Polymerase Kappa: Confirmatory Assay for Cherry-picked Compounds | Potency, µM, usual class: inhibitors | purified Pol-kappa, fluorescent strand-displacement substrate | shares compounds with Pol eta inh-1 | 920 compounds, 76% hits
Pol eta inh-2 – qHTS for Inhibitors of Polymerase Eta: Confirmatory Assay for Cherry-picked Compounds. shares compounds with Pol eta inh-1. Pol eta primer extension, TAMRA/BHQ fluorescence, 10 min. Potency, µM, actives largely listed as inhibitors. 2,600 compounds, 64% hits. AID 720502, 2013
Each line names hits and unclear results; the compound was inactive in the other large screens (follow-up assays come after a bar, where shown). Unless noted, calls come from the whole dose curve; as a rule, active = well fitted curve in the direction sought with a large enough effect; inconclusive = small, poorly fitted or top-dose-only effect, or another doubt; inactive = no such curve, though single readings can be large; an effect the other way counts as inactive or inconclusive.

COC1=CC(=O)O[C@H](/C=C/c2ccc3c(c2)OCO3)C1	none (no result: WRN inhibitor, PI5P4Ka inh, POLI inh, Pol eta inh-1, POLB inh)
COc1ccc(/C=C2\C(=O)NC(=S)N(C)C2=O)cc1C	WRN inhibitor 20µM, PI5P4Ka inh -57, Pol kappa inh-1 50µM, POLI inh inconclusive, Pol eta inh-1 2.8µM | PGK validate 4.1µM
C/C(CC(c1ccccc1)c1c(O)c2ccccc2oc1=O)=N\Nc1ccc([N+](=O)[O-])cc1[N+](=O)[O-] (stereo not given)	POLI inh inconclusive
COCCN(Cc1cc2cc3c(cc2nc1Cl)OCO3)C(=O)c1ccc(C)cc1	none | BAZ2B confirm 11 | BAZ2B bead ctr inconclusive
Cc1cc(/C=C2\C(=O)NC(=O)N(Cc3ccco3)C2=O)c(C)n1-c1ccc(C(=O)O)cc1	WRN inhibitor inconclusive, PI5P4Ka inh inconclusive, Pol kappa inh-1 inconclusive, POLI inh 18µM, Pol eta inh-1 18µM, POLB inh inconclusive | POLI cherry-pick 19 | Pol eta inh-2 27
COc1ccc(NC(=O)CN(C)C(=O)c2cc3c(s2)CCC3)cc1	WRN inhibitor 40µM, PI5P4Ka inh -69, Pol kappa inh-1 10µM, POLI inh 7.1µM, Pol eta inh-1 3.2µM (no result: POLB inh) | BAZ2B confirm 7.9 | BAZ2B bead ctr inactive
C=C(C)C(=O)Nc1cccc(C2=NOC3(C2)C[C@@H](C(N)=O)N(C(=O)/C=C/CC)C3)c1 (stereo not given in full)	WRN inhibitor inconclusive, Pol kappa inh-1 28µM, POLI inh 16µM, Pol eta inh-1 7.9µM, POLB inh 3.5µM | BAZ2B confirm 10 | BAZ2B bead ctr inactive | PGK validate inconclusive | POLI cherry-pick inconclusive | Pol kappa inh-2 19 | Pol eta inh-2 19
CC(C)(C)OC(=O)N(CCc1ccccc1)Cc1ccc(OCc2cccc(NC(=O)c3ccccc3)c2)cc1	POLI inh inconclusive (no result: POLB inh)
CC(C)(CO)CNC1CCCN(C2Cc3ccccc3C2)C1 (stereo not given)	none
Cc1cc(/C=C2\C(=O)NC(=O)N(c3ccc(Cl)cc3)C2=O)c(C)n1-c1sc2c(c1C#N)CCCC2	WRN inhibitor inconclusive, PI5P4Ka inh -57, Pol kappa inh-1 79µM, POLI inh 10µM, Pol eta inh-1 20µM, POLB inh inconclusive | POLI cherry-pick 75 | Pol kappa inh-2 75 | Pol eta inh-2 30
Oc1ccc(CC2CC3CCN2CC3)cc1O (stereo not given)	none
CN1CC[C@@]2(C)c3cc(O)ccc3N(C)C2O1 (stereo not given in full)	POLI inh 25µM, Pol eta inh-1 inconclusive (no result: WRN inhibitor, PI5P4Ka inh, POLB inh) | POLI cherry-pick 60 | Pol eta inh-2 inconclusive
CCOC(=O)CCCc1sc(N)nc1-c1[nH]c(=O)[nH]c1C	WRN inhibitor inconclusive, Pol kappa inh-1 inconclusive, POLI inh inconclusive, Pol eta inh-1 inconclusive (no result: PI5P4Ka inh) | BAZ2B confirm 10 | BAZ2B bead ctr inconclusive
C[C@]12[C@H](O)CC3C(CC[C@@H]4C[C@@H](O)CC[C@]34C)[C@@]1(O)CC[C@@H]2C1=CC(=O)OC1 (stereo not given in full)	none (no result: WRN inhibitor, PI5P4Ka inh, POLI inh, Pol eta inh-1, POLB inh)
Cc1ccc(N2C(=O)NC(=O)/C(=C\c3cc(C)n(-c4cc(C(=O)O)cc(C(=O)O)c4)c3C)C2=O)cc1	WRN inhibitor inconclusive, PI5P4Ka inh -52, Pol kappa inh-1 inconclusive, POLI inh 8.9µM, Pol eta inh-1 7.9µM | PGK validate inconclusive | Pol kappa inh-2 17 | Pol eta inh-2 38
